Results from PubChem BioAssay (EPA / NIEHS).
Activity calls are given as the source filed them. The calls were made as follows: active = hit-call score of the fitted dose curve at least 0.9, where 1 is the maximum; inactive = score below 0.9.

Columns and labels:
Settings in all cases: mRNA level, 48 h; actives raise or lower the signal
[1] = read-out: Cytochrome P450 3A4 (Homo sapiens) (UniProt P08684); test: LTEA_HepaRG_CYP3A4: Life Technologies and Expression Analysis (LTEA) Assay for CYP3A4 using HepaRG (AID 2283487)
Procedure, shortened: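 Differentiated HepaRG cells, plated 48 h, then dosed 48 h in serum-free induction medium with 0.5% DMSO, 8 half-log concentrations up to 100 uM, duplicate. CYP3A4 mRNA by qRT-PCR, normalized to ACTB/GAPDH/POLR2A; bidirectional fit versus DMSO.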

[2] = read-out: DNA damage-inducible transcript 3 (DDIT3), DDIT3 (gene 1649); test: LTEA_HepaRG_DDIT3: Life Technologies and Expression Analysis (LTEA) Assay for DNA damage-inducible transcript 3 (DDIT3) using HepaRG (AID 2283488)
Procedure, shortened: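 DDIT3 transcript was quantified by qRT-PCR with ACTB/GAPDH/POLR2A normalization after 48 h chemical treatment of differentiated HepaRG cells in 0.5% DMSO. Dosing was eight-point, half-log, top 100 uM, duplicate wells. Curves fitted bidirectionally versus DMSO.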

[3] = read-out: Pro-epidermal growth factor (Homo sapiens) (UniProt P01133); test: LTEA_HepaRG_EGF: Life Technologies and Expression Analysis (LTEA) Assay for Epidermal growth factor (EGF) using HepaRG (AID 2283489)
Procedure, shortened: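 HepaRG cells (~100,000/well, 48 h pre-culture) exposed in duplicate for 48 h in serum-free induction medium to 8 half-log concentrations up to 100 uM in 0.5% DMSO. EGF mRNA by qRT-PCR, normalized to ACTB/GAPDH/POLR2A; bidirectional fit versus DMSO.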

[4] = read-out: Early growth response protein 1 (EGR1) transcription factor, EGR1 (gene 1958); test: LTEA_HepaRG_EGR1: Life Technologies and Expression Analysis (LTEA) Assay for Early growth response protein 1 (EGR1) transcription factor using HepaRG (AID 2283490)
Procedure, shortened: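 EGR1 expression change in human HepaRG after 48 h chemical exposure, assessed by housekeeping-normalized qRT-PCR; concentration-response up to 100 uM, fitted in both directions against DMSO controls.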

[5] = read-out: Ezrin (EZR), EZR (gene 7430); test: LTEA_HepaRG_EZR: Life Technologies and Expression Analysis (LTEA) Assay for Ezrin (EZR) using HepaRG (AID 2283491)
Procedure, shortened: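 EZR transcript levels came from Fluidigm qRT-PCR and were normalized to three housekeeping genes after 48 h chemical exposure of HepaRG cells. Dosing used an 8-point half-log series with a 100 uM top concentration in 0.5% DMSO, tested in duplicate; both directions were fitted versus vehicle.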

CYP3A5 (gene 1577) = test: LTEA_HepaRG_CYP3A5: Life Technologies and Expression Analysis (LTEA) Assay for CYP3A5 using HepaRG (AID 2283493)
Procedure, shortened: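 mRNA levels were quantified by qRT-PCR on Fluidigm arrays and normalized to three housekeeping genes. Differentiated HepaRG cells received 48 h exposure (top 100 uM, half-log steps, 0.5% DMSO vehicle, duplicate); bidirectional fitting versus DMSO.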

[6] = read-out: Fatty Acid-Binding Protein 1 (FABP1), FABP1 (gene 2168); test: LTEA_HepaRG_FABP1: Life Technologies and Expression Analysis (LTEA) Assay for Fatty Acid-Binding Protein 1 (FABP1) using HepaRG (AID 2283494)
Procedure, shortened: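 Values reflect bidirectional concentration-response fitting of FABP1 mRNA change against 0.5% DMSO controls. Human HepaRG cultures received eight half-log doses (top 100 uM) for 48 h; expression quantified by TaqMan qRT-PCR with housekeeping-gene normalization.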

[7] = read-out: Cytochrome P450 4A22 (Homo sapiens) (UniProt Q5TCH4); test: LTEA_HepaRG_CYP4A22: Life Technologies and Expression Analysis (LTEA) Assay for Cytochrome P450 4A22 (CYP4A22) using HepaRG (AID 2283495)
Procedure, shortened: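 Differentiated HepaRG cells in serum-free induction medium exposed 48 h in duplicate to eight half-log concentrations up to 100 uM in 0.5% DMSO. CYP4A22 mRNA quantified by TaqMan qRT-PCR, normalized to ACTB, GAPDH and POLR2A; bidirectional fit versus DMSO.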

[8] = read-out: Cytochrome P450 7A1 (Homo sapiens) (UniProt P22680); test: LTEA_HepaRG_CYP7A1: Life Technologies and Expression Analysis (LTEA) Assay for Cytochrome P450 7A1 (CYP7A1) using HepaRG (AID 2283496)
Procedure, shortened: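 HepaRG, 48 h exposure, 8-pt half-log series from 100 uM, 0.5% DMSO vehicle, duplicates. Readout: TaqMan qRT-PCR mRNA vs three housekeeping genes; bidirectional curve fit against DMSO baseline.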

[9] = read-out: Glutathione S-Transferase (GSTA2), GSTA2 (gene 2939); test: LTEA_HepaRG_GSTA2: Life Technologies and Expression Analysis (LTEA) Assay for Glutathione S-Transferase (GSTA2) using HepaRG (AID 2283497)
Procedure, shortened: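 Oxidative-stress marker GSTA2 is quantified by TaqMan qRT-PCR in HepaRG cultures treated 48 h across an eight-point range to 100 uM. Expression is normalized to endogenous controls and compared with 0.5% DMSO vehicle.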

[10] = read-out: Glutamate-cysteine ligase catalytic (GCLC), GCLC (gene 2729); test: LTEA_HepaRG_GCLC: Life Technologies and Expression Analysis (LTEA) Assay for Glutamate-cysteine ligase catalytic (GCLC) using HepaRG (AID 2283498)
Procedure, shortened: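 Oxidative-stress marker GCLC is measured as mRNA change in human HepaRG liver cells after 48 h chemical treatment in 0.5% DMSO, eight concentrations from 100 uM. Activity is fitted bidirectionally against vehicle.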

[11] = read-out: growth arrest and DNA damage 45 (GADD45G), GADD45G (gene 10912); test: LTEA_HepaRG_GADD45G: Life Technologies and Expression Analysis (LTEA) Assay for growth arrest and DNA damage 45 (GADD45G) using HepaRG (AID 2283499)
Procedure, shortened: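 Differentiated human HepaRG cells, 48 h post-plating, exposed 48 h in serum-free induction medium to 8 half-log concentrations (top 100 uM, 0.5% DMSO) in duplicate. GADD45G mRNA measured by Fluidigm TaqMan qRT-PCR, normalized to ACTB, GAPDH, POLR2A; bidirectional fit versus DMSO.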

[12] = read-out: Glutathione S-transferase M3 (GSTM3), GSTM3 (gene 2947); test: LTEA_HepaRG_GSTM3: Life Technologies and Expression Analysis (LTEA) Assay for Glutathione S-transferase M3 (GSTM3) using HepaRG (AID 2283501)
Procedure, shortened: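 Differentiated human HepaRG cells were exposed in duplicate for 48 h in serum-free induction medium, 8 points from 100 uM top in half-log steps, 0.5% DMSO. GSTM3 mRNA was measured by TaqMan qRT-PCR, normalized to ACTB, GAPDH and POLR2A; bidirectional fit versus DMSO.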

[13] = read-out: Heat shock 70 kDa protein 1 (HSPA1A), gene 3303; test: LTEA_HepaRG_HSPA1A: Life Technologies and Expression Analysis (LTEA) Assay for Heat shock 70 kDa protein 1 (HSPA1A) using HepaRG (AID 2283502)
Procedure, shortened: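 HSPA1A expression measured by qRT-PCR with ACTB/GAPDH/POLR2A normalization; curves fitted in both directions relative to DMSO vehicle. Exposure: 48 h in HepaRG cells, duplicate 8-point half-log series from 100 uM, 0.5% DMSO, serum-free induction medium.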

[14] = read-out: Hypoxia-inducible factor 1-alpha (Homo sapiens) (UniProt Q16665); test: LTEA_HepaRG_HIF1A: Life Technologies and Expression Analysis (LTEA) Assay for Hypoxia-inducible factor 1 (HIF1A) Trancription factor using HepaRG (AID 2283503)
Procedure, shortened: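 HIF1A transcript level read by qRT-PCR (ACTB, GAPDH, POLR2A normalization) after 48 h chemical exposure of HepaRG cultures. Eight half-log concentrations, top 100 uM, 0.5% DMSO vehicle, duplicates; bidirectional curve fit against DMSO baseline.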

[15] = read-out: 3-Hydroxy-3-Methylglutaryl-CoA Synthase 2 (HMGCS2), HMGCS2 (gene 3158); test: LTEA_HepaRG_HMGCS2: Life Technologies and Expression Analysis (LTEA) Assay for 3-Hydroxy-3-Methylglutaryl-CoA Synthase 2 (HMGCS2) using HepaRG (AID 2283504)
Procedure, shortened: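 Human HepaRG cells in serum-free induction medium were exposed in duplicate for 48 h to 8-point half-log series from 100 uM top in 0.5% DMSO. HMGCS2 mRNA measured by TaqMan qRT-PCR, normalised to ACTB, GAPDH, POLR2A; bidirectional fit versus DMSO.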

HGF (gene 3082) = test: LTEA_HepaRG_HGF: Life Technologies and Expression Analysis (LTEA) Assay for Hepatocyte Growth Facto (HGF) using HepaRG (AID 2283505)
Procedure, shortened: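 Differentiated HepaRG cells in serum-free induction medium exposed 48 h in duplicate, 8 half-log concentrations from 100 uM in 0.5% DMSO. HGF mRNA by qRT-PCR, normalised to ACTB, GAPDH, POLR2A; bidirectional fitting.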

[16] = read-out: Cytochrome P450 3A7 (Homo sapiens) (UniProt P24462); test: LTEA_HepaRG_CYP3A7: Life Technologies and Expression Analysis (LTEA) Assay for CYP3A7 using HepaRG (AID 2283492)
Procedure, shortened: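 Differentiated HepaRG cells in serum-free induction medium exposed 48 h in duplicate to 8-point half-log series from 100 uM top in 0.5% DMSO. CYP3A7 mRNA by qRT-PCR, normalized to ACTB/GAPDH/POLR2A, bidirectional fit versus DMSO.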

[17] = read-out: Glutamate-cysteine ligase regulatory (GCLM), GCLM (gene 2730); test: LTEA_HepaRG_GCLM: Life Technologies and Expression Analysis (LTEA) Assay for Glutamate-cysteine ligase regulatory (GCLM) using HepaRG (AID 2283500)
Procedure, shortened: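 GCLM expression quantified by qRT-PCR, normalized to three housekeeping genes, after 48 h chemical treatment of HepaRG cells in duplicate at 8 concentrations (top 100 uM, half-log steps, 0.5% DMSO). Changes fitted both directions against vehicle.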

Measured: AC50

Sequence of Cytochrome P450 3A4 (Homo sapiens) (P08684 whole entry, looked up): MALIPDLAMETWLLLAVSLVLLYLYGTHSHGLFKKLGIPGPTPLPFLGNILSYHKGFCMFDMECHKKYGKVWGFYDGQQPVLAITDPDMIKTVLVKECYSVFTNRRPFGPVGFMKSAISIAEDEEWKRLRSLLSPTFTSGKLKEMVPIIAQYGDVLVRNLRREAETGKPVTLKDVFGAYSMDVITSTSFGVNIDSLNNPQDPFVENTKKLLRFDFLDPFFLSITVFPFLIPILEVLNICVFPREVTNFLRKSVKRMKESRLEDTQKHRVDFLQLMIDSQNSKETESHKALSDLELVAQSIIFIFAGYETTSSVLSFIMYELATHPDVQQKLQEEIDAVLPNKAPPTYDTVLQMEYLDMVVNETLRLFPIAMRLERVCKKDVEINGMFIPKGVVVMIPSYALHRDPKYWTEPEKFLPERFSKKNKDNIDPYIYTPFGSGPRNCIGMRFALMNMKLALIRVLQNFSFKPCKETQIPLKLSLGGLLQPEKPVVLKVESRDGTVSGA
Sequence of Hypoxia-inducible factor 1-alpha (Homo sapiens) (Q16665 whole entry, looked up): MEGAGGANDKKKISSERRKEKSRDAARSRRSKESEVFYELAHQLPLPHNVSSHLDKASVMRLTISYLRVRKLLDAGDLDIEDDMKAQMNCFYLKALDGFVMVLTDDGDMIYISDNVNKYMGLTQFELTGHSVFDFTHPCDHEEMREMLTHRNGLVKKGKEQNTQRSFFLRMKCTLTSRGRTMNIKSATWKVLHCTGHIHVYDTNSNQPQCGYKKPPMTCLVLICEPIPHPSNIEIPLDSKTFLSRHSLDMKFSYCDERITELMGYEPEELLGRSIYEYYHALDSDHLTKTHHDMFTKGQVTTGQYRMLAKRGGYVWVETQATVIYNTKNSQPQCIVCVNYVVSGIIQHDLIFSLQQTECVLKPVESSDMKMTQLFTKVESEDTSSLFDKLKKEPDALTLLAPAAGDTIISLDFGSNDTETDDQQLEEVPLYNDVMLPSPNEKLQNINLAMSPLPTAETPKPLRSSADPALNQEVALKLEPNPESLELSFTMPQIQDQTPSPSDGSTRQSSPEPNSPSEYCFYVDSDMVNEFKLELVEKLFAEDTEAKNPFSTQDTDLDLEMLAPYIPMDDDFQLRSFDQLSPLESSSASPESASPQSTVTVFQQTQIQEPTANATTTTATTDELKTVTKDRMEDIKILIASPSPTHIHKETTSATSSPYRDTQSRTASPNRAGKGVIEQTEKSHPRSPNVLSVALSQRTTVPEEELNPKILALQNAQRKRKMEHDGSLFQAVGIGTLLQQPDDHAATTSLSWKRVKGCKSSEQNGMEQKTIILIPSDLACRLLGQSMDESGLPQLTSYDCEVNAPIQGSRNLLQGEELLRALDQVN
Sequence of Cytochrome P450 3A7 (Homo sapiens) (P24462 whole entry, looked up): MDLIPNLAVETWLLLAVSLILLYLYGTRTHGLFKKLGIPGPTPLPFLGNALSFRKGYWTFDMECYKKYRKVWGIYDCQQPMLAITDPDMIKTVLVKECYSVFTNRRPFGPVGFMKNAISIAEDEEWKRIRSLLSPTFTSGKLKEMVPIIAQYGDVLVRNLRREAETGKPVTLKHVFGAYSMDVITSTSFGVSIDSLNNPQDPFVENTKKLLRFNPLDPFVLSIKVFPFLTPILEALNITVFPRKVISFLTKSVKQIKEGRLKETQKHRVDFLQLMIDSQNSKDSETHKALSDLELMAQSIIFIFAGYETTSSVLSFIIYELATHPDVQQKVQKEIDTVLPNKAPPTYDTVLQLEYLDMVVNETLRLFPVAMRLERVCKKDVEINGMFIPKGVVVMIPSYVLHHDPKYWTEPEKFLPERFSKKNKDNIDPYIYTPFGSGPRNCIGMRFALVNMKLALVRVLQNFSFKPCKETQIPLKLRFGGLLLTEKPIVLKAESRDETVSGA

Clc1ccc(Cl)cc1
inactive: [1] | [2] | [3] | [4] | [5] | CYP3A5 (gene 1577) | [6] | [7] | [8] | [9] | [10] | [11] | [12] | [13] | [14] | [15] | HGF (gene 3082)

O=C(N[C@H]1CN2CCC1CC2)c1cc2ccoc2cn1
inactive: [1] | [2] | [3] | [4] | [5] | [16] | CYP3A5 (gene 1577) | [6] | [7] | [8] | [9] | [10] | [11] | [12] | [13] | [14] | [15] | HGF (gene 3082)

CCCN(CCC)N=O
inactive: [1] | [2] | [3] | [4] | [5] | CYP3A5 (gene 1577) | [6] | [7] | [8] | [9] | [10] | [11] | [12] | [13] | [14] | [15] | HGF (gene 3082)

CCOC(=O)C(O)(c1ccc(Cl)cc1)c1ccc(Cl)cc1
inactive: [1] | [2] | [3] | [4] | [5] | CYP3A5 (gene 1577) | [6] | [8] | [9] | [10] | [11] | [17] | [12] | [13] | [14] | [15] | HGF (gene 3082)
active: [7] 50 µM

C[C@]12CCC(=O)C=C1CC[C@@H]1[C@@H]2CC[C@]2(C)C(=O)CC[C@@H]12
active: [1] 30.8 µM | CYP3A5 (gene 1577) 50 µM | [6] 12.5 µM | [7] 72.7 µM | [8] 4.69 µM
inactive: [2] | [3] | [4] | [5] | [9] | [10] | [12] | [13] | [15] | HGF (gene 3082)

C=CC(N)=O
inactive: [2] | [3] | [4] | [5] | CYP3A5 (gene 1577) | [6] | [7] | [8] | [9] | [10] | [11] | [17] | [12] | [13] | [14] | [15] | HGF (gene 3082)

CN(C)CCO
inactive: [1] | [2] | [3] | [4] | [5] | CYP3A5 (gene 1577) | [6] | [7] | [8] | [9] | [10] | [11] | [12] | [13] | [14] | [15] | HGF (gene 3082)

CCSC(=O)N(CC)C1CCCCC1
inactive: [1] | [2] | [3] | [4] | [5] | CYP3A5 (gene 1577) | [6] | [7] | [9] | [10] | [17] | [12] | [13] | [14] | [15] | HGF (gene 3082)

ClC(Cl)=C(c1ccc(Cl)cc1)c1ccc(Cl)cc1
inactive: [2] | [3] | [4] | [5] | CYP3A5 (gene 1577) | [7] | [8] | [9] | [10] | [11] | [12] | [13] | [14] | HGF (gene 3082)
active: [1] 7.4 µM | [16] 8.96 µM | [6] 50 µM

CC(C)(O)C(=O)Nc1ccc([N+](=O)[O-])c(C(F)(F)F)c1
inactive: [1] | [5] | CYP3A5 (gene 1577) | [7] | [8] | [9] | [10] | [11] | [17] | [12] | [13] | [14]
active: [3] 0.0411 µM | [4] 0.0388 µM | [6] 25 µM | [15] 44.8 µM | HGF (gene 3082) 0.0291 µM
